# Measured values taken from PubChem BioAssay (Tox21).
# Results filed as inconclusive are left out. Entries that show only a call come without a potency. Unmarked numbers belong to inactive results. Activity calls are given as the source filed them. Unless noted, calls come from the whole dose curve; as a rule, active = well fitted curve in the direction sought with a large enough effect in the repeat runs; inconclusive = weak or mixed curves; inactive = no such curve, though single readings can be large; an effect the other way counts as inactive or inconclusive.
# Legend:
# [1] = qHTS assay to identify small molecule antagonists of the peroxisome proliferator-activated receptor gamma (PPARg) signaling pathway - cell viability counter screen (AID 743194); note: nearly all actives have a fitted effect of over 55% in size
# Outline: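 Viability was measured as CellTiter-Glo luminescence in GeneBLAzer PPARg UAS-bla HEK293H cells. These cells had been exposed 17 h at 37 C to compounds together with rosiglitazone at 50 nM final, with the beta-lactamase readout taken in the same wells.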
# [2] = qHTS assay for small molecule agonists of the antioxidant response element (ARE) signaling pathway (AID 743202; active = well fitted activation curve with a large enough effect in the signal ratio in the repeat runs, not every such curve was filed as active; the % refers to the signal ratio; note: potency is the fitted concentration of half-maximal effect)
# Outline: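 Beta-lactamase reporter activity, read as fluorescence intensity, reflects ARE/Nrf2 pathway induction in HepG2 cells after 16 h compound exposure at 37 C; substrate loading was 2 h at room temperature.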
# [3] = qHTS assay for small molecule agonists of the antioxidant response element (ARE) signaling pathway - cell viability counter screen (AID 743203; calls by dose curve; note: nearly all actives have a fitted effect of over 55% in size)
# Outline: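 Viability counter screen: stably transfected ARE-bla HepG2 line, 16 hrs compound exposure at 37C/5% CO2, ATP-based CellTiter-Glo luminescence measured in the reporter wells.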
# [4] = qHTS assay for small molecule activators of the heat shock response signaling pathway - cell viability counter screen (AID 743209); note: nearly all actives have a fitted effect of over 50% in size
# Outline: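 Viability of HSE-bla HeLa cells is measured with CellTiter-Glo in the wells already used for the reporter read. Compound exposure lasts 5 h at 37 C, and luminescence is read after 30 min at room temperature.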
# [5] = qHTS assay for small molecule activators of the heat shock response signaling pathway (AID 743210; active = well fitted activation curve with a large enough effect in the signal ratio in the repeat runs, with a control signal flat, not every such curve was filed as active; the % refers to the signal ratio;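 note: HeLa cells with beta-lactamase reporter driven by heat shock elements; series mostly up to about 63 µM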)
# Outline: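 Fluorescence from a cleaved B/G FRET substrate (2.5 h, room temp) reports HSE-driven beta-lactamase in HeLa cells treated 5 h at 37 C with DMSO-dissolved compounds.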
# [6] = target: Peroxisome proliferator-activated receptor delta (Homo sapiens) (UniProt Q03181); assay: qHTS assay to identify small molecule agonists of the peroxisome proliferator-activated receptor delta (PPARd) signaling pathway (AID 743212; calls by dose curve)
# Sequence of Peroxisome proliferator-activated receptor delta (Homo sapiens) (Q03181 whole entry, looked up): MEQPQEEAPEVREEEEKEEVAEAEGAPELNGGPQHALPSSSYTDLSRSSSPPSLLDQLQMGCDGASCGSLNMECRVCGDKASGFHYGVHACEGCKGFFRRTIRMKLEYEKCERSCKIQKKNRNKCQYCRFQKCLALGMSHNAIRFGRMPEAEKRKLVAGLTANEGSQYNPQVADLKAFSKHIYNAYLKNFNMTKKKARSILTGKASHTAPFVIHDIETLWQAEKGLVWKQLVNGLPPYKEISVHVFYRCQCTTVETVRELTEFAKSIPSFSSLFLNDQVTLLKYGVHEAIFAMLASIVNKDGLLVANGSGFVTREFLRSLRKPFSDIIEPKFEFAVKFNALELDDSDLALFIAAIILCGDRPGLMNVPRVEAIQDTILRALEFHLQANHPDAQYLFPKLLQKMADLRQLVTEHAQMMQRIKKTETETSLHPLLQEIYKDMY
# Outline: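 Steps: seed PPARd-bla HEK293H cells; incubate 5 h, 37 C, 5% CO2; add compounds in DMSO; incubate, 37 C; add LiveBLAzer B/G FRET substrate; hold 2 h at room temperature; measure fluorescence.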
# [7] = qHTS assay to identify small molecule antagonists of the peroxisome proliferator-activated receptor delta (PPARd) signaling pathway - cell viability counter screen (AID 743213); note: nearly all actives have a fitted effect of over 50% in size
# Outline: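 HEK293H PPARd UAS-bla cells, 5 h pre-incubation, compound + L165041 300 nM final, 17 h 37 C; B/G FRET substrate 2 h RT; then CellTiter-Glo 30 min RT, luminescence.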
# [8] = target: Peroxisome proliferator-activated receptor delta (Homo sapiens) (UniProt Q03181); assay: qHTS assay to identify small molecule antagonists of the peroxisome proliferator-activated receptor delta (PPARd) signaling pathway (AID 743215; active = well fitted inhibition curve with a large enough effect in the signal ratio in the repeat runs, not every such curve was filed as active; the % refers to the signal ratio;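 note: cells stimulated with agonist L165041 at 300 nM final during compound exposure; series mostly up to about 62 µM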)
# Outline: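 Plated HEK293H PPARd-bla cells rested 5 h at 37 C and 5% CO2. Compound, then agonist L165041 at 300 nM final, was added; 17 h at 37 C followed. Substrate loading, 2 h room temperature, fluorescence measured.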
# [9] = qHTS assay to identify small molecule agonists of the farnesoid-X-receptor (FXR) signaling pathway - cell viability counter screen (AID 743218); note: nearly all actives have a fitted effect of over 45% in size
# Outline: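 Viability of FXR-bla HEK 293T cells is measured by ATP-based CellTiter-Glo luminescence following 16 h compound treatment at 37 C and a prior 2 h room-temperature beta-lactamase substrate step.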
# [10] = qHTS assay to identify small molecule antagonists of the farnesoid-X-receptor (FXR) signaling pathway - cell viability counter screen (AID 743221; active = well fitted cell-killing curve with a large enough effect in the repeat runs, not every such curve was filed as active; note: nearly all actives have a fitted effect of over 50% in size)
# Outline: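 HEK 293T FXR-bla cells, 5 h pre-incubation; compound + CDCA 50 uM final, 16 h, 37 C; beta-lactamase FRET read first, then CellTiter-Glo luminescence, 30 min RT.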
# [11] = target: Vitamin D3 receptor (Homo sapiens) (UniProt P11473); assay: qHTS assay to identify small molecule agonists of the vitamin D receptor (VDR) signaling pathway (AID 743222; calls by dose curve)
# Sequence of Vitamin D3 receptor (Homo sapiens) (P11473 whole entry, looked up): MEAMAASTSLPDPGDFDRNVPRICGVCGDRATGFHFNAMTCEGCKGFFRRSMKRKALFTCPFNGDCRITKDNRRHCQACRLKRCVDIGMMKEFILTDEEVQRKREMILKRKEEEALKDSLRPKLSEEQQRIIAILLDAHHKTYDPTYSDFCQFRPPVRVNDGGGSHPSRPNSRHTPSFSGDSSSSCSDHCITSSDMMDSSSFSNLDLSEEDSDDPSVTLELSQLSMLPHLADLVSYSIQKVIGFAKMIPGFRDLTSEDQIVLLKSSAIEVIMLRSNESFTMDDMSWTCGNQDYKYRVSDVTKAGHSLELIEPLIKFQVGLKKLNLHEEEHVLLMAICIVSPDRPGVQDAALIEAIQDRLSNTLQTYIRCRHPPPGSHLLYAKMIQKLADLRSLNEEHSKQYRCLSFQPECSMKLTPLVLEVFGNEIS
# Outline: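 Fluorescence from cleaved LiveBLAzer B/G FRET substrate served as readout. VDR-bla cells had been treated 16 h at 37C with test compounds in DMSO, following a 4 h settling period, and substrate was loaded for 2 h at RT.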
# [12] = target: Vitamin D3 receptor (Homo sapiens) (UniProt P11473); assay: qHTS assay to identify small molecule antagonists of the vitamin D receptor (VDR) signaling pathway (AID 743223; active = well fitted inhibition curve with a large enough effect in the signal ratio in the repeat runs, not every such curve was filed as active; the % refers to the signal ratio)
# Outline: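 Beta-lactamase reporter read-out: FRET substrate fluorescence after 2 h at room temperature, following 16 h exposure of VDR-bla cells to test compound plus 3 nM (final) 1alpha,25-dihydroxyvitamin D3 agonist at 37C.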
# [13] = target: Peroxisome proliferator-activated receptor gamma (Homo sapiens) (UniProt P37231); assay: qHTS assay to identify small molecule antagonists of the peroxisome proliferator-activated receptor gamma (PPARg) signaling pathway (AID 743191; calls by dose curve; note: series mostly up to about 63 µM; nearly all actives have a fitted effect of over 30% in size)
# Sequence of Peroxisome proliferator-activated receptor gamma (Homo sapiens) (P37231 whole entry, looked up): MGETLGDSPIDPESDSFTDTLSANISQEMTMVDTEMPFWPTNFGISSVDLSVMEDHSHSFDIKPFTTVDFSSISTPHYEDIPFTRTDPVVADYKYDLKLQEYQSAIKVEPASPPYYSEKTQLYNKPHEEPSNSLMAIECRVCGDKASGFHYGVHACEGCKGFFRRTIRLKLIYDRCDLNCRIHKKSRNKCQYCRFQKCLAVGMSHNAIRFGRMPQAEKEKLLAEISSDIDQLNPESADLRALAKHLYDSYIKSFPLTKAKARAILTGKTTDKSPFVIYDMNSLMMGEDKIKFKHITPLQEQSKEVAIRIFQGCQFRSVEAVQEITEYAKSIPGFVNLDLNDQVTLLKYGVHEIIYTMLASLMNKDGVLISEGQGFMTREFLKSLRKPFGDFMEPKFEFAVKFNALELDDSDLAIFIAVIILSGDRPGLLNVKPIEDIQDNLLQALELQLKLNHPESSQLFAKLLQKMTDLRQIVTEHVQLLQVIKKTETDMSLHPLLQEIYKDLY
# Outline: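 Beta-lactamase reporter under UAS control in HEK293H PPARg-bla cells; compound treatment 17 h at 37C. Read-out: fluorescence intensity after 1 h room-temperature incubation with LiveBLAzer B/G FRET substrate.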
# [14] = qHTS assay to identify small molecule agonists of the peroxisome proliferator-activated receptor delta (PPARd) signaling pathway - cell viability counter screen (AID 743211); note: nearly all actives have a fitted effect of over 55% in size
# Outline: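 Read-out: CellTiter-Glo luminescence, 30 min RT, measured in the same wells as the beta-lactamase reporter. Cells: GeneBLAzer PPAR delta UAS-bla HEK293H, 3000 cells/well, compound exposure 17 h at 37C.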
# [15] = target: Bile acid receptor (Homo sapiens) (UniProt Q96RI1); assay: qHTS assay to identify small molecule antagonists of the farnesoid-X-receptor (FXR) signaling pathway (AID 743217; active = well fitted inhibition curve with a large enough effect in the signal ratio in the repeat runs, not every such curve was filed as active; the % refers to the signal ratio)
# Sequence of Bile acid receptor (Homo sapiens) (Q96RI1 whole entry, looked up): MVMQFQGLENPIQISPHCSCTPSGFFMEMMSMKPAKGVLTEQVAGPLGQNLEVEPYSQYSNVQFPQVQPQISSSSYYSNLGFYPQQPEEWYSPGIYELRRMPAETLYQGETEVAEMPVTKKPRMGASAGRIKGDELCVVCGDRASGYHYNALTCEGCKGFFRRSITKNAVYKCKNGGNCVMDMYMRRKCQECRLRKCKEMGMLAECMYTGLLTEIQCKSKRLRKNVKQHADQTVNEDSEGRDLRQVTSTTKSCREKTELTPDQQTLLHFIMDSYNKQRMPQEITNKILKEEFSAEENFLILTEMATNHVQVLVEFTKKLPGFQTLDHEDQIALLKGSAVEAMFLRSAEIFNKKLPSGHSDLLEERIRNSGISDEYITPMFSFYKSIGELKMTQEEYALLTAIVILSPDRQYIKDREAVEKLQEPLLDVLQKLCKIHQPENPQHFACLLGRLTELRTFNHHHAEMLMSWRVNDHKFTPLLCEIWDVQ
# Outline: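 Screen of the Tox21 10K library in quantitative HTS format using FXR-UAS-bla HEK 293T reporter cells. Agonist chenodeoxycholic acid, 50 uM final, added with compounds; 16 h incubation at 37 °C; beta-lactamase FRET fluorescence measured.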
# [16] = target: Bile acid receptor (Homo sapiens) (UniProt Q96RI1); assay: qHTS assay to identify small molecule agonists of the farnesoid-X-receptor (FXR) signaling pathway (AID 743220; active = well fitted activation curve with a large enough effect in the signal ratio in the repeat runs, not every such curve was filed as active; the % refers to the signal ratio)
# Outline: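 FXR-UAS-bla HEK 293T cells carrying a UAS-driven beta-lactamase reporter were plated for 5 h at 37C/5% CO2, then exposed to DMSO-dissolved Tox21 10K compounds for 16 h at 37C. A LiveBLAzer B/G FRET substrate was loaded for 2 h at room temperature before fluorescence reading.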
# [17] = target: Aryl hydrocarbon receptor (Homo sapiens) (UniProt P35869); assay: qHTS assay to identify small molecule that activate the aryl hydrocarbon receptor (AhR) signaling pathway (AID 743085);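 note: HG2L7.5c1 human HepG2 liver cells with stably integrated DRE-driven firefly reporter; series mostly up to about 70 µM; nearly all actives have a fitted effect of over 15% in size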
# Sequence of Aryl hydrocarbon receptor (Homo sapiens) (P35869 whole entry, looked up): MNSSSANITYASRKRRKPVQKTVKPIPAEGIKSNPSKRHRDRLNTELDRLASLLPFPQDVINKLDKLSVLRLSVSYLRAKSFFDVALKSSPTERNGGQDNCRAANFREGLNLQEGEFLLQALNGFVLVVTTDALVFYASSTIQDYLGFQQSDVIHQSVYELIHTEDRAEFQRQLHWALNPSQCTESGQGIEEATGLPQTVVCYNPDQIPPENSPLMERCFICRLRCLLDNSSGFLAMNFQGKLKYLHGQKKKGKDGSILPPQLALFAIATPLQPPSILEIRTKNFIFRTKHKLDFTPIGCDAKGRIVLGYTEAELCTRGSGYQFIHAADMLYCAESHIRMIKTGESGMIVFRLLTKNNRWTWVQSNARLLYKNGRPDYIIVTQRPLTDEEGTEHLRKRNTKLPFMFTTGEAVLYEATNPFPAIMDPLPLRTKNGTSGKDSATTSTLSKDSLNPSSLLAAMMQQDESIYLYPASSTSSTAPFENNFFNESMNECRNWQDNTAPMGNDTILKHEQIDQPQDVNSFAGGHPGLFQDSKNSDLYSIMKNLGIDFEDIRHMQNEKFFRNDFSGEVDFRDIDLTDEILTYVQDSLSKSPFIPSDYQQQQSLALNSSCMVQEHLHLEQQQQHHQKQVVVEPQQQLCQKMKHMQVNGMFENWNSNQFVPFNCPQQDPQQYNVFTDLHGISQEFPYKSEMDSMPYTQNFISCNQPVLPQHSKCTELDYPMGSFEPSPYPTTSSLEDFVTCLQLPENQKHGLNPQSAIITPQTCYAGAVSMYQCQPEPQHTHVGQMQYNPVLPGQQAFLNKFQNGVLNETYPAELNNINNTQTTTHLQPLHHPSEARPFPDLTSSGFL
# Outline: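 Luminescence read-out: ONE-Glo reagent, 30 min at room temperature, in HG2L7.5c1 HepG2 reporter cells treated 24 h at 37C. Viability was measured beforehand by CellTiter-Fluor fluorescence after 30 min at 37C.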
# [18] = qHTS assay to identify small molecule that activate the aryl hydrocarbon receptor (AhR) signaling pathway - cell viability counter screen (AID 743086);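 note: HepG2 liver cells carrying the AhR DRE luciferase reporter; series mostly up to about 70 µM; nearly all actives have a fitted effect of over 45% in size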
# Outline: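 Cytotoxicity counter screen: CellTiter-Fluor signal (30 min, 37 C) in 4000 HepG2 cells/well carrying the DRE-luciferase reporter, following 24 h compound exposure at 37 C.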
# [19] = qHTS assay to identify aromatase inhibitors - cell viability counter screen (AID 743084);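 note: cells stimulated with testosterone during compound exposure; nearly all actives have a fitted effect of over 55% in size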
# [20] = target: Peroxisome proliferator-activated receptor gamma (Homo sapiens) (UniProt P37231); assay: qHTS assay to identify small molecule agonists of the peroxisome proliferator-activated receptor gamma (PPARg) signaling pathway (AID 743094; active = well fitted activation curve with a large enough effect in the signal ratio in the repeat runs, not every such curve was filed as active; the % refers to the signal ratio)
# Outline: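 Reporter activation was scored by fluorescence of cleaved LiveBLAzer B/G substrate (1 h, room temperature) in PPARg-bla HEK293H cells previously treated 17 h at 37C with DMSO-dissolved compounds.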
Compound,outcome [1],Potency [2],outcome [3],Potency [4],outcome [5],outcome [6],outcome [7],outcome [8],outcome [9],outcome [10],outcome [11],outcome [12],outcome [13],outcome [14],outcome [15],outcome [16],Potency [17],outcome [18],outcome [19],outcome [20]
CC(C)(C)c1ccc(C(=O)CCCCl)cc1,inactive,inactive,inactive,inactive,inactive,inactive,inactive,inactive,inactive,inactive,inactive,inactive,,,,,,,,
COC(=O)c1ccc(NC(C)=O)cc1OC,inactive,inactive,inactive,,inactive,inactive,inactive,inactive,inactive,inactive,,,inactive,inactive,inactive,inactive,,,,
CCO[Si](CC(C)C)(OCC)OCC,,,inactive,,inactive,inactive,,inactive,inactive,inactive,inactive,inactive,inactive,,inactive,inactive,inactive,inactive,,
CCCCCCCCCCCCCC(=O)OCC,inactive,,inactive,,inactive,inactive,inactive,,,inactive,inactive,inactive,,inactive,,,,,inactive,inactive
Cc1cc(N)no1,inactive,,inactive,inactive,inactive,inactive,inactive,inactive,inactive,inactive,inactive,inactive,,inactive,,,,,,
COc1cc(S(N)(=O)=O)cc(C(=O)O)c1OC,inactive,inactive,inactive,inactive,inactive,inactive,inactive,inactive,,inactive,inactive,inactive,inactive,inactive,,,,,,
Clc1ccc2c(c1)Nc1ccccc1S2,inactive,29.8 µM (active),inactive,inactive,inactive,inactive,inactive,inactive,inactive,inactive,,inactive,,inactive,,,,,,
N#Cc1cc(NC(=O)C(=O)O)c(Cl)c(NC(=O)C(=O)O)c1,inactive,inactive,inactive,,inactive,inactive,inactive,inactive,inactive,,inactive,inactive,inactive,inactive,,,,,,
Cc1cc(=O)oc2cc(O[C@@H]3SC[C@@H](O)[C@H](O)[C@H]3O)ccc12,inactive,inactive,inactive,inactive,inactive,inactive,inactive,inactive,inactive,,inactive,,inactive,inactive,inactive,inactive,,,,
Cc1nnc(C(=O)NC(C)(C)c2nc(C(=O)NCc3ccc(F)cc3)c(O)c(=O)n2C)o1,inactive,,inactive,inactive,inactive,inactive,,,inactive,inactive,inactive,inactive,,inactive,,,,inactive,,
CC(=O)O[C@@H]1CC2C3CCc4cc(OC(=O)c5ccccc5)ccc4C3CCC2(C)[C@H]1OC(C)=O (stereo partly drawn),inactive,inactive,inactive,inactive,inactive,,inactive,,inactive,inactive,inactive,inactive,,inactive,inactive,inactive,,,,
CCCc1ncc(C(=O)O)s1,inactive,inactive,inactive,inactive,inactive,inactive,inactive,inactive,,inactive,inactive,inactive,inactive,inactive,inactive,inactive,,,,
CC(C)C(=O)Nc1cccc(C2CN3CCSC3=N2)c1 (stereo not drawn),inactive,,inactive,inactive,inactive,inactive,inactive,inactive,inactive,inactive,inactive,inactive,,inactive,inactive,inactive,,,,
CNC(=O)c1c(I)c(NC(C)=O)c(I)c(C(=O)O)c1I,inactive,inactive,inactive,,inactive,inactive,inactive,inactive,,inactive,,,,inactive,,,,,,
CCOC(=O)CN1CCCC1=O,inactive,inactive,inactive,,inactive,,inactive,inactive,inactive,,inactive,inactive,,inactive,,,,,,
COc1ccccc1N1CCN(CC(O)COc2cc(OC)c(OC)c(OC)c2)CC1 (stereo not drawn),inactive,,inactive,inactive,inactive,inactive,,inactive,inactive,inactive,,,inactive,inactive,,,,,,
Cc1cc2c(cc1CC(=O)c1sccc1S(=O)(=O)Nc1onc(C)c1Cl)OCO2,inactive,,inactive,inactive,inactive,inactive,,,inactive,,,inactive,,inactive,,,,,,
O=C1CC2(CCCC2)CC(=O)N1CCNCC1COc2ccccc2O1 (stereo not drawn),,inactive,inactive,,,,inactive,,inactive,inactive,inactive,inactive,,inactive,inactive,inactive,inactive,inactive,,
CO/N=C(\C(=O)O)c1csc(NC(=O)CCl)n1,inactive,13.3 µM (active),inactive,inactive,inactive,,,,inactive,,inactive,inactive,,,,,,,,
NNC(=O)CCCCC(=O)NN,inactive,inactive,inactive,inactive,inactive,inactive,inactive,,inactive,inactive,inactive,inactive,inactive,inactive,inactive,inactive,,,inactive,
